Data from PubChem BioAssay (NCATS).
Values joined by “and” are separate entries in the source; they are usually repeats but may differ in a detail not shown here. Equal entries are not always repeated. Inconclusive results are not listed. A call without a number means that no potency is given here. Active and inactive are the calls of the source. Unless noted, calls follow the shape of the dose curve; as a rule, active = well fitted curve in the direction sought with a large enough effect; inconclusive = small, poorly fitted or top-dose-only effect, or another doubt; inactive = no such curve, though single readings can be large; an effect the other way counts as inactive or inconclusive.

Molecular target: Aldehyde dehydrogenase, mitochondrial (Homo sapiens) (UniProt P05091)
Assay: qHTS for Inhibitors of the Aldehyde Dehydrogenase Family (ALDH2) Confirmatory screens (AID 2061303; active = well fitted inhibition curve with a large enough effect; title and protocol of this record describe different tests; also: nearly all actives have a fitted effect of over 45% in size)
Details: ALDH inhibition qHTS; series mostly up to 45.4 µM

SMILES	Potency
CCN1C(=O)C=CC1=O	inactive
OCC1O[C@H]([S-])[C@H](O)[C@@H](O)[C@@H]1O.[Au+] (stereo not given in full)	inactive
COC1=C(OC)C(=O)c2ccccc2C1=O	inactive
CN(C)c1cc2c(Nc3ccc4c(cnn4Cc4ccccc4)c3)ncnc2cn1	inactive

System: not listed separately
Assay: qHTS for Inhibitors of the Aldehyde Dehydrogenase Family (ALDH1A2, ALDH1A3, ALDH2, ALDH3A1) (AID 2061307); also: nearly all actives have a fitted effect of over 50% in size; as to potency: test system not described further here; potency is read from the fitted curve at half-maximal effect
Details: ALDH inhibition qHTS; series mostly up to 50.3 µM

SMILES	Potency
CCN1C(=O)C=CC1=O	inactive
OCC1O[C@H]([S-])[C@H](O)[C@@H](O)[C@@H]1O.[Au+] (stereo not given in full)	2830 nM (active)
CCCCN(CC)c1nc(C)nc2c1c(C)cn2-c1c(C)cc(C)cc1C	inactive
COC1=C(OC)C(=O)c2ccccc2C1=O	inactive
O=c1onc2cnc3ccccc3n12	31.8 nM (active)

Molecular target: Aldehyde dehydrogenase, mitochondrial (Homo sapiens) (UniProt P05091)
Assay: qHTS for Inhibitors of the Aldehyde Dehydrogenase Family (ALDH2) Primary screen (AID 2061308); also: nearly all actives have a fitted effect of over 55% in size
Details: ALDH2 enzyme inhibition qHTS, 1536-well; series mostly up to 56 µM

SMILES	Potency
NS(=O)(=O)c1ccc(-n2nc(C(F)(F)F)cc2-c2ccc(Cl)cc2)cc1	inactive
CCN(CC)CCNC(=O)c1cc(Cl)c(N)cc1OC	inactive
CCCCN(CC)c1nc(C)nc2c1c(C)cn2-c1c(C)cc(C)cc1C	inactive
COc1cc2ncnc(Nc3cccc(Cl)c3)c2cc1OC	inactive
CCNc1nc2c(ncn2[C@H]2C[C@H](O)[C@@H](CO)O2)c(=O)[nH]1	inactive
CN(C)c1cc2c(Nc3ccc4c(cnn4Cc4ccccc4)c3)ncnc2cn1	inactive
CNCCCC12CCC(c3ccccc31)c1ccccc12	inactive
CCOC(=O)CSc1nc2c(sc3ccccc32)c(=O)n1CCCN1CCCC1	inactive
Nc1ncnc2n[nH]c(Nc3ccc(F)cc3)c12	inactive
COC(=O)C1=C(C)NC(C)=C(C(=O)OC)C1c1cccc(NC(=O)NCCCN2CCC(c3cccc(OC)c3)CC2)c1	inactive
CCCNC(=O)NS(=O)(=O)c1ccc(Cl)cc1	inactive
O=C(O)CCc1ccc(NCc2cccc(Oc3ccccc3)c2)cc1	inactive

Molecular target: Retinaldehyde dehydrogenase 3 (Homo sapiens) (UniProt P47895)
Assay: qHTS for Inhibitors of the Aldehyde Dehydrogenase Family (ALDH1A3) Confirmatory screens (AID 2061311); also: nearly all actives have a fitted effect of over 60% in size; also: potency is read from the fitted curve at half-maximal effect
Details: ALDH inhibition qHTS; series mostly up to 46 µM

SMILES	Potency
CCN1C(=O)C=CC1=O	inactive
COC1=C(OC)C(=O)c2ccccc2C1=O	712 nM (active)
CN(C)c1cc2c(Nc3ccc4c(cnn4Cc4ccccc4)c3)ncnc2cn1	10000 nM (active)

Molecular target: Retinaldehyde dehydrogenase 3 (Homo sapiens) (UniProt P47895)
Assay: qHTS for Inhibitors of the Aldehyde Dehydrogenase Family (ALDH1A3) Validation screen (AID 2061312); also: nearly all actives have a fitted effect of over 45% in size; also: potency is read from the fitted curve at half-maximal effect
Details: ALDH1A3 enzyme inhibition qHTS validation, fluorescence; series mostly up to 84.7 µM

SMILES	Potency
NS(=O)(=O)c1ccc(-n2nc(C(F)(F)F)cc2-c2ccc(Cl)cc2)cc1	inactive
CCN(CC)CCNC(=O)c1cc(Cl)c(N)cc1OC	inactive
CCCOC(=O)c1c(-c2ccccc2)nc(CC)c(C(=O)SCC)c1CCC	inactive
NCCCCCCCCCCN	inactive
NC1C=CC=C(C(=O)O)C1 (stereo not given)	inactive
CCCCN(CC)c1nc(C)nc2c1c(C)cn2-c1c(C)cc(C)cc1C	1.26 µM (active) and 12.6 µM (active)
COCc1nc2c([nH]1)c(=O)n(C)c(=O)n2CC(C)C	inactive
COc1cc2ncnc(Nc3cccc(Cl)c3)c2cc1OC	inactive
CCNc1nc2c(ncn2[C@H]2C[C@H](O)[C@@H](CO)O2)c(=O)[nH]1	inactive
CN(C)c1cc2c(Nc3ccc4c(cnn4Cc4ccccc4)c3)ncnc2cn1	inactive
CN(C)CCCN1c2ccccc2Sc2ccc(C(F)(F)F)cc21	inactive
c1ccc2nc(C3=NCCN3)ccc2c1	inactive
CNCCCC12CCC(c3ccccc31)c1ccccc12	inactive
CCOC(=O)CSc1nc2c(sc3ccccc32)c(=O)n1CCCN1CCCC1	inactive
CCOC(=O)N1CCC(=C2c3ccc(Cl)cc3CCc3cccnc32)CC1	inactive
Nc1ncnc2n[nH]c(Nc3ccc(F)cc3)c12	inactive
NC(=O)CNCCC(c1ccccc1)c1ccccc1	inactive
COC(=O)C1=C(C)NC(C)=C(C(=O)OC)C1c1cccc(NC(=O)NCCCN2CCC(c3cccc(OC)c3)CC2)c1	inactive
CCCNC(=O)NS(=O)(=O)c1ccc(Cl)cc1	inactive
O=C(O)CCc1ccc(NCc2cccc(Oc3ccccc3)c2)cc1	inactive
CC12C(=O)OC(=O)C1(C)C1CCC2O1 (stereo not given)	inactive
